What all share (test): DAPPL (digital affinity profiling via proximity ligation, sequencing); 10 mM Tris-HCl pH 7.5, 50 mM NaCl, 1 mM DTT, 4% glycerol, room temperature, 30 min; GST-TFs on glutathione beads, 16-mer random dsDNA library, 0.1% formaldehyde crosslink after washing; high values mean tight binding
For one assay, the target named is T1, FEV (Homo sapiens, UniProt Q99581 1-238).
T1 sequence: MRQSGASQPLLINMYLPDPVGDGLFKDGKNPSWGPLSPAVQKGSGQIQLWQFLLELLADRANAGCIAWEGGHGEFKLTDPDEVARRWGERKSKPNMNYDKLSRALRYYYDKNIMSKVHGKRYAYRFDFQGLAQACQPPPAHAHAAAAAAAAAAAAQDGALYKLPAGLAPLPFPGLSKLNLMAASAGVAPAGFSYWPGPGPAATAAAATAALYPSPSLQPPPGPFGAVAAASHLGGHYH
The note with it: protein: recombinant; tags: N-terminal GST; dsDNA, one strand shown. The method, boiled down: (§1)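 Human transcription factors fused to GST were expressed in yeast, captured on glutathione beads, given DNA barcodes and pooled with a GST-only negative control. Pools were incubated with 200 nmole of a 16-mer random double-stranded DNA library in Tris/NaCl/DTT/glycerol buffer at room temperature for 30 min. They were then washed, crosslinked with 0.1% formaldehyde, proximity-ligated (BsaI/T4 ligase, 1 h, 37 °C), PCR-amplified and sequenced on an Illumina NextSeq500. Binding signal is each 6-mer's read frequency for a factor divided by its frequency for the GST control.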

The next assay has as its target ETV5 (Homo sapiens, UniProt P41161 1-510). Particulars: protein: recombinant; tags: N-terminal GST; dsDNA, one strand shown. The method, boiled down: as §1
For another assay, the target named is HSF1 (Homo sapiens, UniProt Q00613 1-529). The note with it: protein: recombinant; tags: N-terminal GST; chain copies: 3; dsDNA, one strand shown. The method, boiled down: as §1
Chain of HSF1 (Q00613 whole entry): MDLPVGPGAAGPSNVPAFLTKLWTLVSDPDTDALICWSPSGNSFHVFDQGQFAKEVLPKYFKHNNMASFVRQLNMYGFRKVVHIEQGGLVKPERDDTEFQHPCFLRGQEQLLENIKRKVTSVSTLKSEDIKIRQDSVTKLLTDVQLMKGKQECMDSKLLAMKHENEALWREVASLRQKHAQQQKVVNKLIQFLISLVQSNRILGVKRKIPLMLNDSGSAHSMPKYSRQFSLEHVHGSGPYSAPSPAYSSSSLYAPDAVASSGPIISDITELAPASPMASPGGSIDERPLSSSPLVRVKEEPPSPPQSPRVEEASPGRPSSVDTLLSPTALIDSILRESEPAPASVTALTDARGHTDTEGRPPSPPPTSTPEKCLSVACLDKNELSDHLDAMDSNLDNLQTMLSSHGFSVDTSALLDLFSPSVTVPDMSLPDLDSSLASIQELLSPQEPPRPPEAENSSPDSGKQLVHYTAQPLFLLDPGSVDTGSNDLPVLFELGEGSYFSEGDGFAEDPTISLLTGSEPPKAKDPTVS
Another assay concerns the target T2, SPIC (Homo sapiens, UniProt Q8N5J4 1-248).
T2 sequence: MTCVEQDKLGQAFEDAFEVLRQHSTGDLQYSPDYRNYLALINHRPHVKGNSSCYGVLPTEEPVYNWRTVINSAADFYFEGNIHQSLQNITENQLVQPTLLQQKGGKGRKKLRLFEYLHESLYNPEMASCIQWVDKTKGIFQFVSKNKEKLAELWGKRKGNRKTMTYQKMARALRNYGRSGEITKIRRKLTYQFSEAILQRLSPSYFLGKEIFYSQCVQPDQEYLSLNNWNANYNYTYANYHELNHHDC
Particulars: protein: recombinant; tags: N-terminal GST; dsDNA, one strand shown. The method, boiled down: as §1

Another assay deals with ELF4 (Homo sapiens, UniProt Q99607 1-663). Particulars: protein: recombinant; tags: N-terminal GST; dsDNA, one strand shown. The method, boiled down:
as §1

The next assay has as its target T3, ELK4 (Homo sapiens, UniProt P28324-2 1-405).
T3 sequence: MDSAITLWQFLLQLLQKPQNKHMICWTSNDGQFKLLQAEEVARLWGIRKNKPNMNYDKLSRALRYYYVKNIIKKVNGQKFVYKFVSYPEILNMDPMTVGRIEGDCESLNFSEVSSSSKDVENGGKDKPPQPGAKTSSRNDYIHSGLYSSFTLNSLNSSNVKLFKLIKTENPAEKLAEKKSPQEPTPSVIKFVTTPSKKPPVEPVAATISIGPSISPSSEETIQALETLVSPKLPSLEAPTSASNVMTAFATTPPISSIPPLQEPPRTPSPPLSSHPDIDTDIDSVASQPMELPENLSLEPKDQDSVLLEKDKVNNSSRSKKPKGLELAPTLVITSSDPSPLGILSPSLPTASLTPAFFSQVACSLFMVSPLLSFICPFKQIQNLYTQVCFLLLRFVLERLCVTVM
The note with it: protein: recombinant; tags: N-terminal GST; dsDNA, one strand shown. The method, boiled down: as §1

The next assay has as its target T4, ETV2 (Homo sapiens, UniProt O00321 1-342).
T4 sequence: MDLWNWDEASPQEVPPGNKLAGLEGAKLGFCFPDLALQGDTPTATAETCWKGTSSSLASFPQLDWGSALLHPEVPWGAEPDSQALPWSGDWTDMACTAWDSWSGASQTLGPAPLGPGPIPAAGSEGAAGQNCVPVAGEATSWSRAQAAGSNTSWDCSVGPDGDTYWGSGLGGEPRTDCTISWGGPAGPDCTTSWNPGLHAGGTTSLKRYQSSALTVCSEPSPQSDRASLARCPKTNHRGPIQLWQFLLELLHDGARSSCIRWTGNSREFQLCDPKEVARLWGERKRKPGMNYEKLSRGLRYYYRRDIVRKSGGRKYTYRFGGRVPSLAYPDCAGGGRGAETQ
The note with it: protein: recombinant; tags: N-terminal GST; dsDNA, one strand shown. The method, boiled down:
as §1

Another assay has as its target T5, ELF3 (Homo sapiens, UniProt P78545 1-371).
T5 sequence: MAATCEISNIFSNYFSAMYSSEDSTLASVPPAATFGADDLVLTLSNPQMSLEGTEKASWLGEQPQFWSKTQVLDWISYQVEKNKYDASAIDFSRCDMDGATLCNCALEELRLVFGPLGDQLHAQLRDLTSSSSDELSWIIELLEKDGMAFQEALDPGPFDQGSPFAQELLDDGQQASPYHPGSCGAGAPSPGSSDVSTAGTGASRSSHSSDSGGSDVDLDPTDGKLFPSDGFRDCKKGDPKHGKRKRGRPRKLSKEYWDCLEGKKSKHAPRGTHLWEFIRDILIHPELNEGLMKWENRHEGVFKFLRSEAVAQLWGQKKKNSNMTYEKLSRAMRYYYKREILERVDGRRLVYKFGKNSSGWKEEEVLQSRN
The note with it: protein: recombinant; tags: N-terminal GST; dsDNA, one strand shown. The method, boiled down:
as §1

A further assay deals with CRX (Homo sapiens, UniProt O43186 1-299). The note with it: protein: recombinant; tags: N-terminal GST; dsDNA, one strand shown. The method, boiled down: as §1
Chain of CRX (O43186 whole entry): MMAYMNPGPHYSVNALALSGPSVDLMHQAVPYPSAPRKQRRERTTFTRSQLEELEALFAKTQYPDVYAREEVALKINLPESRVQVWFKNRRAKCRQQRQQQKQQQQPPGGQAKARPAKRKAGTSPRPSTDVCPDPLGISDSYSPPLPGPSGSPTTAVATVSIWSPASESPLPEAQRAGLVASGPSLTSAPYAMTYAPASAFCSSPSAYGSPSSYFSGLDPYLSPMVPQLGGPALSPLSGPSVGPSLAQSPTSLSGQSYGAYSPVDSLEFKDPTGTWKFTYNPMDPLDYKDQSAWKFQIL
A further assay deals with ETV1 (Homo sapiens, UniProt P50549 1-477). Particulars: protein: recombinant; tags: N-terminal GST; dsDNA, one strand shown. The method, boiled down:
as §1

A further assay concerns the target T6, ERF (Homo sapiens, UniProt P50548 1-548).
T6 sequence: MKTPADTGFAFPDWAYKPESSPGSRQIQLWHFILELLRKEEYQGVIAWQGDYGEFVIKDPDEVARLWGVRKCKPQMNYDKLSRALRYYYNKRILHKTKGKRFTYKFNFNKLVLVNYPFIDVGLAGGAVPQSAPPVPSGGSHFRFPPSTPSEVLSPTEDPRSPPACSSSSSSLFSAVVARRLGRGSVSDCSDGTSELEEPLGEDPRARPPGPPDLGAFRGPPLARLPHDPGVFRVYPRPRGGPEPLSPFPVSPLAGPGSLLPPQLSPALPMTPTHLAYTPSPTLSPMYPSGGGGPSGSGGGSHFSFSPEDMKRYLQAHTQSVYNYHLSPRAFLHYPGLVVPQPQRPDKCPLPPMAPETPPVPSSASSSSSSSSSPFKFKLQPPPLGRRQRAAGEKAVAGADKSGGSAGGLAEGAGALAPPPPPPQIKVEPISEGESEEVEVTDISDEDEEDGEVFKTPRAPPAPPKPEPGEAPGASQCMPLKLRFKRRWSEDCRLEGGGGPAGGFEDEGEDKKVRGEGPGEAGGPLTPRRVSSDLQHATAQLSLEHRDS
The note with it: protein: recombinant; tags: N-terminal GST; dsDNA, one strand shown. The method, boiled down: as §1

The next assay concerns the target T7, ETV3L (Homo sapiens, UniProt Q6ZN32 1-361).
T7 sequence: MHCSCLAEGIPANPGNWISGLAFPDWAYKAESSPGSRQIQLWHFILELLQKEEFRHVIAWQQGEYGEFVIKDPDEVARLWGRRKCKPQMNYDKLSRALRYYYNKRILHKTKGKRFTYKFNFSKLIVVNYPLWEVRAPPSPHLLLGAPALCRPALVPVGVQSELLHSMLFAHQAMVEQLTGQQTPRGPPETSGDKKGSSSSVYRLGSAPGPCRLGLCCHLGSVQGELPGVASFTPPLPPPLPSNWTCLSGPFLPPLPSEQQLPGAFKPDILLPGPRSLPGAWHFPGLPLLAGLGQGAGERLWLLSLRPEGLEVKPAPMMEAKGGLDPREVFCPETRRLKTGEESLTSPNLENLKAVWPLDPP
The note with it: protein: recombinant; tags: N-terminal GST; dsDNA, one strand shown. The method, boiled down:
as §1

Another assay concerns the target T8, ETS2 (Homo sapiens, UniProt P15036 1-469).
T8 sequence: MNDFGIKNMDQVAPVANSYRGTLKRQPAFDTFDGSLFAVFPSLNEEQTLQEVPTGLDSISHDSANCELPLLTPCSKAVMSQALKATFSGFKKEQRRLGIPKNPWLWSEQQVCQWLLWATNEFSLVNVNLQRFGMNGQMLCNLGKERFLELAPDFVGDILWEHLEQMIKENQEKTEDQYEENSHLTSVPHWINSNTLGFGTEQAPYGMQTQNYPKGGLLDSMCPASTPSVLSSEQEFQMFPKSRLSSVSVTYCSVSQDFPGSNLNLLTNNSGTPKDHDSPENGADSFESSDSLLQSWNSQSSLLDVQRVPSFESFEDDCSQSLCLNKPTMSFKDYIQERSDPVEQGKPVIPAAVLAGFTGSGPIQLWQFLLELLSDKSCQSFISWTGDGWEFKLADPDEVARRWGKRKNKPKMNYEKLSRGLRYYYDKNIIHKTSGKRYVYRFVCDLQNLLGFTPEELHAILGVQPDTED
Particulars: protein: recombinant; tags: N-terminal GST; dsDNA, one strand shown. The method, boiled down:
as §1

Another assay concerns the target T9, SPDEF (Homo sapiens, UniProt O95238 1-335).
T9 sequence: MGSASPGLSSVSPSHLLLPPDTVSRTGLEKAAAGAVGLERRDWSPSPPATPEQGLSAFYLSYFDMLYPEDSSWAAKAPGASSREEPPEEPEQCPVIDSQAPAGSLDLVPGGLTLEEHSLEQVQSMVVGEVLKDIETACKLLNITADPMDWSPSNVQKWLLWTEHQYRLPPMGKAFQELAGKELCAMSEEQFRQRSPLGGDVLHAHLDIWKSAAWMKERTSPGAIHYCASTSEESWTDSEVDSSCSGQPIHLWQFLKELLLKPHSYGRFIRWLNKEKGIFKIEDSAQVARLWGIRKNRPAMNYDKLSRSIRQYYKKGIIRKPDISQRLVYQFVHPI
Particulars: protein: recombinant; tags: N-terminal GST; dsDNA, one strand shown. The method, boiled down: as §1

The target of the next assay is T10, ETV7 (Homo sapiens, UniProt Q9Y603 1-341).
T10 sequence: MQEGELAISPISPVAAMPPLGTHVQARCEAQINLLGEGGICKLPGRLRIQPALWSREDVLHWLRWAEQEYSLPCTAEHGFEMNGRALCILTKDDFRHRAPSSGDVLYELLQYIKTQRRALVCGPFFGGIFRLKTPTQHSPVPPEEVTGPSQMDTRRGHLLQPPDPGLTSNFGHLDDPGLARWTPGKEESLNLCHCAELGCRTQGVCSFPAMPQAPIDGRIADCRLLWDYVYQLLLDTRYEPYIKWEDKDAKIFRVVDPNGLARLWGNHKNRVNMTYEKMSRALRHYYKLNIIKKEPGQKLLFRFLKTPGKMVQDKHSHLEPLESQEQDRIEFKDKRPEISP
The note with it: protein: recombinant; tags: N-terminal GST; dsDNA, one strand shown. The method, boiled down: as §1

The next assay addresses T11, ELF5 (Homo sapiens, UniProt Q9UKW6-2 1-255).
T11 sequence: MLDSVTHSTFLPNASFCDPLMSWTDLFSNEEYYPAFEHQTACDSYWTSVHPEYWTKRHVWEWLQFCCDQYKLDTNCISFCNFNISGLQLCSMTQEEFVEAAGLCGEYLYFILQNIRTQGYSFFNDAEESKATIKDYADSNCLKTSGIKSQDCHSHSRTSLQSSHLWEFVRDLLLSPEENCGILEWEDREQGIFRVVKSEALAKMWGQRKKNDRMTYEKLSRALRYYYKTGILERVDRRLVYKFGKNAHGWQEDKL
Particulars: protein: recombinant; tags: N-terminal GST; dsDNA, one strand shown. The method, boiled down: as §1

A further assay deals with T12, ETV3 (Homo sapiens, UniProt P41162-2 1-143).
T12 sequence: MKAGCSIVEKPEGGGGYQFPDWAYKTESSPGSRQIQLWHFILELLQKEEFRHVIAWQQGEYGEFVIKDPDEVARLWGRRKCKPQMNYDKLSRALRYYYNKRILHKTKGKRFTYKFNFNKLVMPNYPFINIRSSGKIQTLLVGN
Particulars: protein: recombinant; tags: N-terminal GST; dsDNA, one strand shown. The method, boiled down: as §1

The target in a further assay is ETV6 (Homo sapiens, UniProt P41212 1-452). Particulars: protein: recombinant; tags: N-terminal GST; dsDNA, one strand shown. The method, boiled down:
as §1

Experimental findings from publication PMC7862700, “An all-to-all approach to the identification of sequence-specific readers for epigenetic DNA modifications on cytosine” are described below.

Chain of ETV5 (P41161 whole entry): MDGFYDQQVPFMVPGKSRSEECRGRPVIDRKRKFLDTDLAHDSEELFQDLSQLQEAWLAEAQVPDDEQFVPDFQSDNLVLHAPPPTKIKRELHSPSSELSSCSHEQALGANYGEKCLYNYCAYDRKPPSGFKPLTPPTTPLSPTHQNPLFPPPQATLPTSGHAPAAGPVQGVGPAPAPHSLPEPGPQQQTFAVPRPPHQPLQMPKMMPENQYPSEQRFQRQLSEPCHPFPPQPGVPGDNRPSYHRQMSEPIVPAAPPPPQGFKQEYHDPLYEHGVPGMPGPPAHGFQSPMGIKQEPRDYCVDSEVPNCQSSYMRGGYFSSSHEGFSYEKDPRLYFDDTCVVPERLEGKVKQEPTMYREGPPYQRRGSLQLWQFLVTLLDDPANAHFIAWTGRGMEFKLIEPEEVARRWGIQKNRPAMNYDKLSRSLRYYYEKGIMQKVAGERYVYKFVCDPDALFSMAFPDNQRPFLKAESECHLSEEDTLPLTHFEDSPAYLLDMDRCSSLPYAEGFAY
Chain of ETV1 (P50549 whole entry): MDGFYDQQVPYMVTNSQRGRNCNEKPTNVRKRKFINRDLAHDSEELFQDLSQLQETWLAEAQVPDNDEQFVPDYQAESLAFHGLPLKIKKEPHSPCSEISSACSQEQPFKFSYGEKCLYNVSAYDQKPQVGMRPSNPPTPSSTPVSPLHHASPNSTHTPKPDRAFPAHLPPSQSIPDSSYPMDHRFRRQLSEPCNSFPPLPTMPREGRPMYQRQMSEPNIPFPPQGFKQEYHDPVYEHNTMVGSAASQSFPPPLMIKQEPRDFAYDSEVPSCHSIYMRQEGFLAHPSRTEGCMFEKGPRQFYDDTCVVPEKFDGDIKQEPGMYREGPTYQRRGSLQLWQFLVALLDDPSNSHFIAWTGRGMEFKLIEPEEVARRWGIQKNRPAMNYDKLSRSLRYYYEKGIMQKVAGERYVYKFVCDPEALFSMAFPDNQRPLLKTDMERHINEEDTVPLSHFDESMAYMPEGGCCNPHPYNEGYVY
Chain of ETV6 (P41212 whole entry): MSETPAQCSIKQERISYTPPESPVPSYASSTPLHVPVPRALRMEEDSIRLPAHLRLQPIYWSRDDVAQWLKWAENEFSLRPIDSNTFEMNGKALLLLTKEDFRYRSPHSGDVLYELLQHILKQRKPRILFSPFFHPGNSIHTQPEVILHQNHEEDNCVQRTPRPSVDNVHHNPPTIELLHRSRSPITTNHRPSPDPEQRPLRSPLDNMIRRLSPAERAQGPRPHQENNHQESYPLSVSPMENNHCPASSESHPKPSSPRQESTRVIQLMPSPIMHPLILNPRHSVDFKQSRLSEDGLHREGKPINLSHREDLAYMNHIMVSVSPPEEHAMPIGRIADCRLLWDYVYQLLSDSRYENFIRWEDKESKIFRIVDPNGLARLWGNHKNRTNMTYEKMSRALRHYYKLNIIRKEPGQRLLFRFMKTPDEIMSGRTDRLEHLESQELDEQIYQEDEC
Chain of ELF4 (Q99607 whole entry): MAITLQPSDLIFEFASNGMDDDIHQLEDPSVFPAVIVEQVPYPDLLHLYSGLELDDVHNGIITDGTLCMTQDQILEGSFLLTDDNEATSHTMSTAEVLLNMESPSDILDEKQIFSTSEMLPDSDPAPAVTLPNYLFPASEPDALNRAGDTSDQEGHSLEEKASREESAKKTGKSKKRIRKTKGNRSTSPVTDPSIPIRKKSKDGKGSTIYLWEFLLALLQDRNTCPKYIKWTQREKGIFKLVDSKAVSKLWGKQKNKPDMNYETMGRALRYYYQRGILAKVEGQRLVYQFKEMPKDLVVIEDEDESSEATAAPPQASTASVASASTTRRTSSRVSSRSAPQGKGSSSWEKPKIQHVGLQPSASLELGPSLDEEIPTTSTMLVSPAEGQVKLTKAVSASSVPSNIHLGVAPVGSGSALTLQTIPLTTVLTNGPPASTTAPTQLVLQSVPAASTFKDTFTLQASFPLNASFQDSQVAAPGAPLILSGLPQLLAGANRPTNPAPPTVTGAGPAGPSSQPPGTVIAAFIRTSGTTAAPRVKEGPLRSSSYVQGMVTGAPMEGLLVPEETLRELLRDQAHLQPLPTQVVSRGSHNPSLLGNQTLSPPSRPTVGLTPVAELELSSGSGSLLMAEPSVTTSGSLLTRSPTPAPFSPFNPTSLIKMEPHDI

Turning to GATTCA, the binding signal with FEV is 1.08 fold enrichment (6-mer frequency, TF over GST control); in the assay with ETV5, 1.08 fold enrichment (6-mer frequency, TF over GST control); with HSF1 it was 1.13 fold enrichment (6-mer frequency, TF over GST control); with SPIC, 1.14 fold enrichment (6-mer frequency, TF over GST control); with ELF4, 1.15 fold enrichment (6-mer frequency, TF over GST control); in the assay with ELK4 it was 1.24 fold enrichment (6-mer frequency, TF over GST control). Further, the binding signal with ETV2 was 1.08 fold enrichment (6-mer frequency, TF over GST control); with ELF3, 1.26 fold enrichment (6-mer frequency, TF over GST control); in the assay with CRX it was 1.13 fold enrichment (6-mer frequency, TF over GST control); with ETV1, 1.15 fold enrichment (6-mer frequency, TF over GST control); with ERF, 1.06 fold enrichment (6-mer frequency, TF over GST control); with ETV3L, 1.19 fold enrichment (6-mer frequency, TF over GST control). Also, the binding signal in the assay with ETS2 was 1.18 fold enrichment (6-mer frequency, TF over GST control); with SPDEF, 1.12 fold enrichment (6-mer frequency, TF over GST control); in the assay with ETV7, 1.09 fold enrichment (6-mer frequency, TF over GST control); with ELF5 it was 1.05 fold enrichment (6-mer frequency, TF over GST control); in the assay with ETV3, 1.2 fold enrichment (6-mer frequency, TF over GST control); with ETV6 it was 1.13 fold enrichment (6-mer frequency, TF over GST control).
